Assay results from the supplement of paper PMC3334620.
Whole data set: some 33,000 sequences, median “E-score (-0.5 to 0.5)” near -0.036, cut for the highest 2% near 0.37. This is one part of a sample in which the highest values are shown more often than they occur.

Molecular target: T1, Yer064c (UniProt P40041)
T1 sequence: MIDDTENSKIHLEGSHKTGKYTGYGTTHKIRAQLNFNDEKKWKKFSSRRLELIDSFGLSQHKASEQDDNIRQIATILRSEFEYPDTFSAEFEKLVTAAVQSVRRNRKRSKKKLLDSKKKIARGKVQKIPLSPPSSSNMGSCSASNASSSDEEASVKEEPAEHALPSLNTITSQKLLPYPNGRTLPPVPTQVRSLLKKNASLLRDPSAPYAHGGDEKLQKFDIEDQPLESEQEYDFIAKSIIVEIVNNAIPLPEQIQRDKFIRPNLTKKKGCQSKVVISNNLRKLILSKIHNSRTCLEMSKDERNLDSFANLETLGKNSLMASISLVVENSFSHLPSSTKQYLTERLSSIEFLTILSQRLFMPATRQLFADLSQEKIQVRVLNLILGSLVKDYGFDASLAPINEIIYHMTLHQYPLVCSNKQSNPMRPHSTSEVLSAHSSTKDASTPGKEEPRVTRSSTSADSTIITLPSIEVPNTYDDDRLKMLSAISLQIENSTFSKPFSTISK
Assay: PBM E-score (8-mer binding enrichment) (E-score (-0.5 to 0.5)); higher = stronger / more preferred TF binding
Conditions: protein concentration: 200 nM; construct: GST-full length
Experimental: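 Universal 'all 10-mer' protein binding microarrays (Agilent AMADID 015681) probed with GST-tagged S. cerevisiae TFs (full-length or DBD) made by in vitro transcription/translation (PURExpress), about 100-200 nM. Bound TF was detected with fluorescent anti-GST. Each ungapped 8-mer (which stands for itself and its reverse complement) is scored by the PBM enrichment score (E-score), a modified Wilcoxon-Mann-Whitney statistic from -0.5 to +0.5, computed with the Universal PBM Analysis Suite. Scale: above 0.35 generally sequence-specific binding.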

Sequence	PBM E-score
TACTCACA	0.367
AATAGTCT	0.297
AATGACAG	-0.045
CTGGATTC	0.00174
AGAAACAG	-0.164
ATTCCAGG	0.118
AATTGACT	0.391
CTATCCGC	0.00533
ATTCGTGG	0.186
GATGATCA	0.323
ACTAAGTA	0.235
CTAATCAC	0.393
CCTAATTA	-0.151
CCGATTAC	-0.132
CAGGACTA	0.262
AACGACTC	0.427
CTGTAGTA	0.13
ATAGTCTG	0.177
CATCATTA	0.161
AACCGCTA	-0.169
CTCCACCC	-0.099
TGACGACA	0.102
AGTCTTTC	0.372
ACGAGAAT	-0.125
TCGACTAA	0.373

Sequence	PBM E-score
CGAGTCCC	0.24
CGATTACA	0.101
ATGAGTAG	0.308
CCGGCTGA	0.165
AGGTGAAA	0.0659
TATACTCA	0.317
TCGAGTAA	0.11
AGTAGTAA	0.156
GTCAATCA	0.389
TAGAGTCA	0.469
CAAGAGTC	0.434
CGTCGCTA	-0.0862
AGAAGTCA	0.43
CGCAGTCC	0.134
ACTCACAG	0.353
GAGCGCGC	-0.194
AGAGTCAC	0.485
AAGGACTC	0.39
CAAAGCCG	-0.176
CCCGAGTC	0.329
ATCCGAAT	0.0995
CGGACTAC	0.248
TAAGTCAA	0.344
TATGAATA	0.0885
AGTCGTAG	0.406

Sequence	PBM E-score
ACTGAGTC	0.477
AACCAGTA	-0.0555
GCCAGCAA	-0.238
CCTCTGTA	-0.108
CATCATCG	0.125
ACTTAACG	0.0504
CGTGACGC	-0.00579
ACCCTAGA	-0.0589
AGACTATA	0.35
AGCAGTCG	0.065
TCGTCAGA	-0.15
AAACGGTA	0.0163
ATATCTCA	0.0798
AACTTTGC	-0.113
CGCTCCCG	0.17
CAATCATG	0.369
CGAGACTA	0.37
CACCTACG	0.0159
GCTAGTTA	0.00744
TCCCTTCA	0.091
AAGAGTCC	0.303
CATCAGCA	-0.143
TATAGTCA	0.467
CGTCATCC	-0.131
ATAGGACG	-0.178

Sequence	PBM E-score
GGTCAGCA	-0.0951
AACTCCAT	0.0309
AGCGATCA	-0.0759
ACTGTCAA	-0.0537
CAATCGAC	0.0905
GCTCATAA	0.136
AGGACTGC	0.13
GGGCACCC	-0.269
ATTCAATG	0.204
AACTGACA	-0.287
CCTCACTC	-0.077
CAGTCAGC	0.406
ATGTAGCA	-0.146
GGTCACAC	-0.00398
ACTCGAAC	0.136
CGTATCGA	-0.111
ACAGCCTC	-0.308
CATAATCC	-0.0164
ATGTCATA	0.013
ACCTGGTG	-0.0925
TACTAAAA	-0.00832
AGGTGACA	-0.0676
ACTTACAT	-0.0151
CCGTTCGA	0.0719
TAGTCAGA	0.457

Sequence	PBM E-score
GAAGACCC	-0.0698
CATCGCAC	-0.211
ACCTCCAA	0.0762
ATAAAACC	0.0678
GAGAGGAA	-0.0878
ATCCGGGA	-0.104
ATGAAATA	-0.0533
ACTTCGAA	0.166
ATGAGATA	0.0605
CACGTGAG	0.0942
AATCAGAG	0.269
CAATCATC	0.422
ATGAGTAA	0.386
AGTGACGG	-0.0747
CAGACTAC	0.215
CAGACTCA	0.396
CTGATTAA	0.405
AATGAATT	0.0966
AATTAGTC	0.446
GGTCGTCA	0.00372
AGTCAATA	0.383
TAGCCGCA	-0.0712
AGGACTTC	0.201
AGCGACGG	-0.139
GGTCAAAA	0.0441

Sequence	PBM E-score
AGACTCAG	0.434
AGGACTGA	0.244
ACAGAAGG	-0.0367
GACTCATA	0.477
GCTCATCA	0.184
ATTGAGTG	0.149
TGCGGACA	-0.121
GACTATAC	0.413
ATTAATCG	0.269
AGAGAGTA	0.121
GTTGACGA	0.126
AGTCATCC	0.49
CATCAGTC	0.321
AGTACTCA	0.393
TGTCCAAA	-0.0925
TATAATGA	0.256
AGAGACTA	0.347
CGTCATAA	-0.00764
AGTCCAGG	0.0238
CTAATCAG	0.286
AAGGACTG	0.184
TGAATCAA	0.419
ACGATTAC	0.185
CGGGCTCC	-0.307
AATCACGA	0.347

Sequence	PBM E-score
GACCTGTA	-0.193
CGTCACTC	-0.0803
ACCTGACG	-0.192
AGTCACCG	0.476
TAGAGTAA	0.0416
ATGATTAA	0.472
AGTTAGCG	-0.0192
AGCTTTCA	-0.0821
CTTAATAA	0.136
CTCACTCC	0.0635
TGGTAGAA	-0.0551
CGGAGTCA	0.477
GACAGTTA	-0.103
CGATAGCC	-0.0746
GGACTAAC	0.367
ATTCACAG	0.078
AGGCCGCA	-0.226
GACTATAA	0.389
AGGTGGAC	-0.133
CCGTACGA	-0.0292
ATTGGTTG	-0.0268
AGTGATAA	-0.0496
